Assay results taken from PubChem BioAssay AID1159580 (chemical genetic matrix, 2015).
Where “and” joins values, the source holds several entries; their conditions need not be identical. Identical values can stand only once. In all, about 5,500 compounds went through this assay and about 2,000 (36%) were called active. Inconclusive results (about 18%) are left out. Rule as the data show it: active = normalized growth mostly below about 0.91 (no sharp cut-off); inconclusive = no clear call, values can overlap the other calls; inactive = mostly above about 0.92. This is one part of the list.

Experiment: chemical genetic growth profiling, strain panel (AID 1159580);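 also: tested at 20 µM; growth read once vehicle control cultures reached saturation at 30 °C; 1 = growth at the plate median or of vehicle wells; lower values mean less growth of the strain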
Settings: S. cerevisiae deletion strains, growth OD

Measured: normalized growth

COc1ccc2c(c1)O[C@H]1c3ccc(OC)cc3OC[C@@H]21
active: locus YDL192W, strain arf1, stronger effect = lower value 0.897 | locus YDR101C, strain arx1, stronger effect = lower value 0.911 | locus YDR318W, strain mcm21, stronger effect = lower value 0.87 | locus YDR502C, strain sam2, stronger effect = lower value 0.876 | locus YGL078C, strain dbp3, stronger effect = lower value 0.897 | locus YGL086W, strain mad1, stronger effect = lower value 0.882 | locus YGL248W, strain PDE1, stronger effect = lower value 0.863 | locus YGR135W, strain pre9, stronger effect = lower value 0.84 | locus YGR252W, strain gcn5, stronger effect = lower value 0.669 | locus YIR030C, strain dcg1, stronger effect = lower value 0.927
0.684 (active) and 0.982 (inactive): locus YJL095W, strain BCK1, stronger effect = lower value
inactive: locus YAL021C, strain ccr4, stronger effect = lower value 1.03 | locus YAL026C, strain drs2, stronger effect = lower value 1.02 | locus YAL030W, strain snc1, stronger effect = lower value 1.02 | locus YBL061C, strain skt5, stronger effect = lower value 1.02 | locus YBR009C, strain hhf1, stronger effect = lower value 1 | locus YBR021W, strain FUR4, stronger effect = lower value 0.961 | locus YBR023C, strain chs3, stronger effect = lower value 1.02 | locus YBR171W, strain sec66, stronger effect = lower value 1.03 | locus YBR229C, strain ROT2, stronger effect = lower value 0.975 | locus YBR231C, strain swc5, stronger effect = lower value 1.01 | locus YBR279W, strain paf1, stronger effect = lower value 1.02 | locus YCL011C, strain gbp2, stronger effect = lower value 1.02 | locus YCL016C, strain dcc1, stronger effect = lower value 1.03 | locus YCL029C, strain bik1, stronger effect = lower value 0.99 | locus YCL069W, strain vba3, stronger effect = lower value 1.03 | locus YCR088W, strain abp1, stronger effect = lower value 1.02 | locus YDL005C, strain med2, stronger effect = lower value 1.02 | locus YDL035C, strain GPR1, stronger effect = lower value 0.945 | locus YDL040C, strain nat1, stronger effect = lower value 1.01 | locus YDL074C, strain BRE1, stronger effect = lower value 0.911 | locus YDL101C, strain DUN1, stronger effect = lower value 0.984 | locus YDL185W, strain tfp1, stronger effect = lower value 0.98 | locus YDR001C, strain nth1, stronger effect = lower value 1.01 | locus YDR069C, strain doa4, stronger effect = lower value 1.01 | locus YDR137W, strain rgp1, stronger effect = lower value 1.06 | locus YDR150W, strain NUM1, stronger effect = lower value 0.986 | locus YDR159W, strain sac3, stronger effect = lower value 1.05 | locus YDR162C, strain NBP2, stronger effect = lower value 0.937 | locus YDR195W, strain ref2 0.976 | locus YDR297W, strain sur2, stronger effect = lower value 1.03 | locus YDR334W, strain swr1, stronger effect = lower value 1.02 | locus YDR335W, strain msn5, stronger effect = lower value 1.03 | locus YDR388W, stronger effect = lower value 0.956 | locus YDR392W, strain spt3, stronger effect = lower value 1.03 | locus YEL003W, strain gim4, stronger effect = lower value 1.02 | locus YEL037C, strain rad23, stronger effect = lower value 1.02 | locus YEL061C, strain CIN8 (second series), stronger effect = lower value 1.02 | locus YEL061C, strain CIN8, stronger effect = lower value 0.985 | locus YER015W, strain faa2, stronger effect = lower value 1.03 | locus YER016W, strain bim1, stronger effect = lower value 1.02 | locus YER110C, stronger effect = lower value 0.924 | locus YER111C, strain swi4, stronger effect = lower value 1.02 | locus YER155C, strain BEM2 (second series), stronger effect = lower value 1.04 | locus YER167W, strain BCK2, stronger effect = lower value 0.989 | locus YFR010W, strain ubp6, stronger effect = lower value 1.01 | locus YGL167C, strain pmr1, stronger effect = lower value 1.02 | locus YGL173C, strain kem1, stronger effect = lower value 1.02 | locus YGL227W, strain vid30, stronger effect = lower value 1.02 | locus YGL240W, strain doc1, stronger effect = lower value 1.03 | locus YGL253W, strain hxk2, stronger effect = lower value 1.02 | locus YGR078C, strain PAC10, stronger effect = lower value 0.928 | locus YHR013C, strain ard1, stronger effect = lower value 1.05 | locus YHR027C, strain rpn1, stronger effect = lower value 1.02 | locus YHR030C, strain SLT2, stronger effect = lower value 0.977 | locus YHR079C, strain IRE1 (second series), stronger effect = lower value 0.95 | locus YHR079C, strain IRE1, stronger effect = lower value 0.964 | locus YHR094C, strain hxt1, stronger effect = lower value 0.968 | locus YHR129C, strain ARP1, stronger effect = lower value 1 | locus YHR142W, strain chs7, stronger effect = lower value 1.02 | locus YHR200W, strain rpn10, stronger effect = lower value 0.944 | locus YIL066C, strain RNR3, stronger effect = lower value 0.977 | locus YIL073C, strain SPO22, stronger effect = lower value 0.961 | locus YIL125W, strain kgd1, stronger effect = lower value 0.973 | locus YJL092W, strain hpr5, stronger effect = lower value 1.02 | locus YJL095W, strain BCK1 (second series), stronger effect = lower value 1.01 | locus YJL115W, strain asf1, stronger effect = lower value 1.03 | locus YJL129C, strain trk1, stronger effect = lower value 1.05 | locus YJL134W, strain LCB3, stronger effect = lower value 0.992 | locus YJL154C, strain vps35, stronger effect = lower value 1.02 | locus YJL164C, strain tpk1, stronger effect = lower value 1.02 | locus YJL166W, strain qcr8, stronger effect = lower value 1.02 | locus YJL168C, strain set2, stronger effect = lower value 0.955 | locus YJL187C, strain SWE1 (second series), stronger effect = lower value 0.96 | locus YJL187C, strain SWE1, stronger effect = lower value 1.02 | locus YJR066W, strain TOR1, stronger effect = lower value 0.927
